Bioassay records: PubChem BioAssay, National Center for Advancing Translational Sciences (NCATS)
BAZ2B block: BAZ2B (human) inhibition; AlphaScreen BAZ2B-H3K14Ac peptide displacement; Potency, µM (series often up to 114 µM), hits mostly inhibitors; 4.4% of 360,000 active; AID 504333; further: nearly all actives have a fitted effect of over 60% in size
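Compounds, titrated to a top concentration of 110 uM, were incubated 30 min at room temperature with preformed BAZ2B/acetyl-K14 H3 peptide complex (50 nM each). Proximity signal was measured by AlphaScreen after 20 min with beads.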
GLS inh: inhibitors of human glutaminase (GLS) | O94925 | GLS enzymatic activity, qHTS titration | Potency, µM (highest dose often 45.5 µM), actives largely listed as inhibitors | 0.21% of 410,000 active | AID 624170
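Read-out is an Amplex red fluorescence increase coupled through glutamate oxidase and HRP, measured before and after 30 min room-temperature incubation. hKGA is in 45 mM KH2PO4 (pH 8.2) with 0.02% Tween-20; glutamine added as 1mM solution.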
HP1b chromo inh: inhibitors of HP1-beta chromodomain binding to methylated histone tails; Potency, µM (doses to about 114 µM), most hits filed as inhibitors; P83916; 0.56% of 390,000 active; AlphaScreen HP1-beta / biotin-H3K9me3 peptide binding; further: nearly all actives have a fitted effect of over 70% in size
Target sequence (P83916 whole entry, looked up): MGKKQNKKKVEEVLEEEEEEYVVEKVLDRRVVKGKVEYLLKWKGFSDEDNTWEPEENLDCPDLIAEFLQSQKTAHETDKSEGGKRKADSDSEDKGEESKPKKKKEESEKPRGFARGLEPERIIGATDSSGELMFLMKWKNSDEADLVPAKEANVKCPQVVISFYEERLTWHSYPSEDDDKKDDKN
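Compound inhibition of the preformed complex between 50 nM HP1-beta and 50 nM biotinylated H3K9me3 peptide was read by AlphaScreen. Buffer was PBS pH 7.4 with 0.01% Tween-20. Incubations ran 30 min at room temperature, with 10 ug/mL donor/acceptor beads.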
JMJD2A Tudor inh: inhibitors of human JMJD2A Tudor domain | O75164 | AID 504339 | 4.4% of 390,000 active | Potency, µM (highest dose often 114 µM), usual class: inhibitors | AlphaScreen JMJD2A-Tudor / H3K4me3 peptide binding; further: nearly all actives have a fitted effect of over 50% in size
G9a inh: inhibitors of human histone lysine methyltransferase G9a | AID 504332 | Q96KQ7 | 8.8% of 350,000 active | Potency, µM (titrated, usually from 102 µM), hits mostly inhibitors | G9a H3K9 monomethylation, AlphaScreen, 2 h; further: nearly all actives have a fitted effect of over 75% in size
Target sequence (Q96KQ7 913-1193 limits assumed): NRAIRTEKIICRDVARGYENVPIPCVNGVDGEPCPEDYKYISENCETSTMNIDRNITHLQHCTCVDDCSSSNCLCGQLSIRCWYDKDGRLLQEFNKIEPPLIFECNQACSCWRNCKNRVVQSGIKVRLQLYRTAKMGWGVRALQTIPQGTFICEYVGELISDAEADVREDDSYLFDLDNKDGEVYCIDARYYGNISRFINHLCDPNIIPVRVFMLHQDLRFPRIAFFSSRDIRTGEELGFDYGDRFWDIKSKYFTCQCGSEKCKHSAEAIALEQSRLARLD
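Methyltransferase reactions run at room temperature for 2 h (20 nM enzyme, 500 nM biotin-H3K9 peptide, 20 uM SAM) after a 15 min compound preincubation; product detected by AlphaScreen beads and anti-H3K9me1 antibody.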
Numbers stand for hits; . = inactive; ? = inconclusive; / = no result given; ! = not confirmed by another sample; [ ] = another dose, or the depositor's remark. In the library only some 10% were active in any assay of this set; here they are far more common. The call rests on the fitted dose curve; in most records, active means well fitted curve in the direction sought with a large enough effect; inconclusive means small, poorly fitted or top-dose-only effect, or another doubt; inactive means no such curve, though single readings can be large; an effect the other way counts as inactive or inconclusive.

SMILES	BAZ2B block	GLS inh	HP1b chromo inh	JMJD2A Tudor inh	G9a inh
C#CCOCCOCCOCCNc1nc(N2CCN(C(=O)[C@H](CC(N)=O)n3cc(C(N)[C@H](C)CC)nn3)CC2)nc(N2CCN(C(=O)[C@H](CC(N)=O)n3cc(C(N)[C@@H](C)CC)nn3)CC2)n1 (stereo not given in full)	/	.	.	22µM	/
CN(CCOc1ccccc1)CC(O)COc1ccccc1 (stereo not given)	.	.	.	.	?
COc1cccc(CC(=O)Nc2c(C(=O)N3CCN(c4ccccc4F)CC3)oc3ccccc23)c1	.	.	.	.	?
COc1ccc(S(=O)(=O)Nc2ccc(O)c3ccccc23)cc1	40µM	.	?	32µM	?
C#CCOCCOCCOCCNc1nc(N2CCN(C(=O)C(CCC(=O)O)n3cc(C(N)CC(C)C)nn3)CC2)nc(N2CCN(C(=O)C(Cc3cc4ccccc4[nH]3)n3cc(C(N)Cc4ccc(O)cc4)nn3)CC2)n1 (stereo not given)	44.7µM	.	.	56.2µM	.[12.7 µM]
COc1ccc(-c2oc3ncn4nc(-c5ccccc5Cl)nc4c3c2-c2ccc(OC)cc2)cc1	.	.	.	.	.
Cc1cnc(CNC(=O)c2ccc3sc([C@@H]4O[C@H](CO)[C@H](O)[C@H](O)[C@H]4O)nc3c2)cn1	/	.	/	/	/
CCOC(=O)Cc1cc(=O)c2cc(C)ccc2[nH]1	.	.	.	.	.[12.7 µM]
Cc1ccc(CCNC(=O)CCn2nc(-c3ccccc3)ccc2=O)cc1	.	.	.	.	.
Cc1nn(-c2ccccc2)c(Cl)c1/C=N/Nc1nc2ccccc2n1C	.	.	.	.	50µM
Cc1cccc2cc(/C=N/Nc3ccc(C(=O)O)cc3)c(Cl)nc12	50µM	.	.	?	/
Cn1c(SCC(=O)NNC(=S)Nc2ccccc2)nnc1-c1ccncc1	.	/	/	/	71µM
CCc1nnc(N/N=C/c2ccc(N3CCC(C)CC3)c([N+](=O)[O-])c2)n1N	?	.	.	?	50.1µM
Cc1ccc(C(=O)/C=C/c2ccc(-c3ccccc3[N+](=O)[O-])o2)cc1	25µM	.	?	?	25µM
COc1ccc(NC(=O)N2CCN(c3cc(-c4noc(C)n4)ccc3C)CC2)c(OC)c1	.	.	.	.	.
CN1C(C(=O)c2ccccc2)=C(NC(=O)c2ccc(F)cc2)c2ccccc2S1(=O)=O	.	.	.	.	.
COC(=O)C1=C(C)N(Cc2ccccc2)C(=NCC(C)C)N[C@H]1c1ccccc1	.	.	.	.	50.1µM!
CCNc1sc(C(=O)c2cccs2)c(N)c1-c1nc2ccccc2s1	?	.	.	?	10µM
O=C(NCCN1CCOCC1)c1cc([N+](=O)[O-])ccc1Cl	?	.	.	.	56.2µM
COc1ccc(-c2[nH]ncc2/C=N\NS(=O)(=O)c2ccc(Cl)cc2)cc1	.	.	.	.	.[12.7 µM]
CCSc1nnc(NC(=O)c2ccccc2C)s1	.	.	.	.	.
Cc1cc(C)c(N=C2CCCN2Cc2ccccc2)c(C#N)c1	.	.	.	.	.
COc1ccc(C(=O)NC2(C(F)(F)F)NC(=O)N(CCCc3ccccc3)C2=O)cc1OC (stereo not given)	.	.	.	79µM	.
CS(=O)(=O)c1ccc(C(=O)Nc2ccccc2Cl)cc1	.	.	.	.	.
CCN(CC)CCNC(=O)c1ccc(Sc2ccc(Cl)cc2)c(NC(C)=O)c1	.	.	.	.	.
SMILES	BAZ2B block	GLS inh	HP1b chromo inh	JMJD2A Tudor inh	G9a inh
O=C(c1ccoc1)N1CCCC(N2CCN(c3ccc(F)cc3)CC2)C1 (stereo not given)	.	.	.	.	/
Cc1cc(C(=O)COC(=O)c2ccc(CO)cc2)c(C)n1CC1COc2ccccc2O1 (stereo not given)	?	.	.	.	4µM
CC(C)(C)n1nnnc1C(c1cccc(C#N)c1)N1CCCCCC1 (stereo not given)	.	.	.	.	71µM
COc1ccc(N2C(=O)[C@H]3[C@@H](C2=O)C2c4ccccc4C=NN2[C@H]3C(=O)C(C)(C)C)cc1 (stereo not given in full)	?	.	.	.	/
Cc1c(C(c2cc(O)ccc2O)c2c(C)n(C)n(-c3ccccc3)c2=O)c(=O)n(-c2ccccc2)n1C	/	.	.	?	/
O=C(Cc1ccccc1)Nc1nc2ccccc2[nH]1	.	.	.	.	.
O=C(CSc1ncn[nH]1)Nc1ccc(Cl)c(Cl)c1	.	.	.	.[11.4 µM]	44.7µM
O=C(NCc1cccnc1)NC1(C(F)(F)F)Oc2ccc(Cl)cc2O1 (stereo not given)	.	.	.	.	32µM
N#C/C(=C\c1ccc(C(=O)O)cc1)c1nc2sc3c(c2c(=O)[nH]1)CCCC3	45µM	?	.	?	40µM
CCOC(=O)N1CCN(CCC(=O)c2ccc(Br)cc2)CC1	.	.	.	?	3.98µM
COc1ccc(Cl)cc1NC(=O)CSc1nnc(Cc2cccn2C)n1-c1ccc(F)cc1	?	.	.	?	45µM
CCc1nc2c(OCc3ccc(C(=O)N(C)C)cc3)cccn2c1N(C=O)Cc1ccccc1	/	.	/	/	/
NC(=O)CC(NC(=O)Cc1ccc(Br)cc1)c1ccc(NCCN2CCCCC2)c([N+](=O)[O-])c1 (stereo not given)	50µM	.	.	.	/
COc1cc2c(cc1OC)CN(C(=O)CCNC(=O)c1ccc(Br)cc1)CC2	.	.	.	.	?
O=C(O)CN1C(=O)/C(=C\c2cc(Br)ccc2OCc2ccc(F)cc2)SC1=S	56.2µM	.	?	?	44.7µM
O=C(NCc1ccccc1)C1CCCN1S(=O)(=O)c1cccc2cccnc12 (stereo not given)	.	.	.	.	?
CN(C)CCN(C(=O)c1ccc(S(=O)(=O)N(C)c2ccccc2)cc1)c1nc2cc3c(cc2s1)OCO3	40µM	.	.	?	35µM
COc1ccc(OC)c(NC(=O)Cn2cc(C(=O)c3ccco3)c3ccccc32)c1	?	.	.	?	.[12.7 µM]
O=C(CCn1c(=O)sc2ccccc21)Nc1cccnc1	.	.	.	.	.
O=c1ccc(-c2n[nH]c(=S)n2-c2ccc(F)c(Cl)c2)n[nH]1	?	.	.	35.5µM	3.16µM
CC1(c2ccccc2)NC(=O)N(CC(=O)Nc2cc3c(cc2Br)OCCO3)C1=O (stereo not given)	.	.	.	.	?
C/C(CC(=O)NCc1ccccc1)=N\NC(N)=S	.	.	.	?	3.2µM
COc1cc(-n2c(=O)c3ccccc3n(CC(=O)c3ccc(Br)cc3)c2=O)cc(OC)c1OC	.	.	.	.	.
CCN1CCN(c2c(/C=C3\SC(=S)N(Cc4ccco4)C3=O)c(C)c(C#N)c(=O)n2C)CC1	.	.	.	?	22.4µM
COc1ccccc1NC(=O)Cc1cccc2ccccc12	.	.	.	.	.[0.501 µM]
SMILES	BAZ2B block	GLS inh	HP1b chromo inh	JMJD2A Tudor inh	G9a inh
Cc1cc(OCC(=O)Nc2cc(-c3nc4ncccc4o3)ccc2C)ccc1Cl	.	.	.	.	.
COc1ccc(-c2[nH]c(-c3ccc(C(=O)O)cc3)nc2-c2ccccc2)cc1	79µM	.	.	?	79µM
CCOc1ccc(N2C(=O)CC(SCC(=O)O)C2=O)cc1 (stereo not given)	.	.	.	.	50.1µM
CCOc1ccc(N=C(/C(C(=O)C(=O)N2CCOCC2)=C(\O)c2ccccc2)c2ccccc2)cc1	.	.	.	.	50µM
Cc1ccc(-c2nc3ncccc3o2)cc1NC(=O)COc1ccc(C(C)C)cc1	.	.	.	.	14µM
O=C(Nc1nnc(-c2ccco2)s1)C1CCN(S(=O)(=O)c2ccc(Cl)cc2)CC1	.	.	.	.	.
Cc1ccc(S(=O)(=O)c2c(C)nn(-c3ccccc3)c2OC(=O)c2ccco2)cc1	.	.	.	79µM	?
COc1cc(OC)cc(C(=O)NC(=S)Nc2ccc(Cl)c(C(=O)O)c2)c1	?	.	.	89µM	45µM
CC1(c2ccc(OC(F)F)cc2)NC(=O)N(CC(=O)Nc2ccc(N3CCCCC3)cc2)C1=O (stereo not given)	?	.	?	?	7.1µM
Oc1ccc(/C=N/NC(=S)N2CCOCC2)cc1	.	.	.	.	50µM
